Test [1] in a line: NCI Yeast Anticancer Drug Screen. Data for the rad50 strain (AID 155).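 Note: 0% = growth of vehicle-only cultures of the same strain.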 Particulars: S. cerevisiae rad50 strain growth inhibition, stronger effect = higher value. The gist of the method:
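Genetically altered yeast (DNA repair pathway); compound treatment; growth inhibition vs vehicle ctrl.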

Test [2] is described as follows: NCI Yeast Anticancer Drug Screen. Data for the mec2-1 strain (AID 157). Particulars: S. cerevisiae mec2-1 strain, stronger effect = higher value. The gist of the method:
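Test agents were screened against the mec2-1 yeast strain, with defined DNA repair or cell cycle alteration. Growth was scored as inhibition against vehicle-only controls.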

Test [3] in a line: NCI Yeast Anticancer Drug Screen. Data for the sgs1 mgt1 strain (AID 161).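 Note: 0% = growth of cultures given vehicle only.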 Particulars: S. cerevisiae sgs1 mgt1 strain, stronger effect = higher value. Summed up:
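Mutant yeast exposed to compound; growth scored against vehicle-only wells.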

Test [4] in a line: NCI Yeast Anticancer Drug Screen. Data for the cln2 rad14 strain (AID 165).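 Note: 0% = growth equal to vehicle treated cultures.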 Particulars: S. cerevisiae cln2 rad14 strain, stronger effect = higher value. Summed up: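 Growth of compound-exposed yeast (cln2 rad14 genotype) measured and expressed as inhibition relative to vehicle.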
Test [5] can be described thus: NCI Yeast Anticancer Drug Screen. Data for the bub3 strain (AID 167). Conditions: S. cerevisiae bub3 mutant strain, stronger effect = higher value. Summed up:
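Yeast carrying a defined mutation is treated with each compound, and growth is compared with that of vehicle-exposed cells to give inhibition.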

A short description of test [6]: NCI Yeast Anticancer Drug Screen. Data for the mlh1 rad18 strain (AID 175). Conditions: S. cerevisiae mlh1 rad18 strain growth inhibition, stronger effect = higher value. Summed up:
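In this whole-cell yeast screen, a strain with altered DNA damage repair is challenged with compound, and its growth is measured against matched vehicle-treated controls.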

The mark [7] stands for this setting: at 5.0 µM (retest, dose inferred, filed as 0.5).
Setting [8] is: at 50.0 µM (retest, dose inferred, filed as 5.0).

Where “and” joins values, the source holds several entries; their conditions need not be identical. Equal entries are not always repeated. This is part of a sample that, as a whole, favours compounds with a hit. Of some 79,000 tested, about 15% had one in any assay. Some compounds were tested as several samples or in several runs, with calls that do not always agree. Calls of active or inactive are those of the source. Cut-off read from the data, not from the text of the source: active = growth inhibition above about 70%; inactive = the rest.

`N#Cc1ccccc1C(Cl)(Cl)Cl`: the growth inhibition in test [1] (setting [7]) is 3% (inactive); in test [1] (setting [8]), -6% (inactive); in test [1] (at 50.0 µM) it was -5.55% (inactive); in test [2] (setting [7]), 6% (inactive); in test [2] (setting [8]) it was 12% (inactive); in test [2] (at 50.0 µM), -21.9% (inactive). Also, the growth inhibition in test [3] (setting [7]) is -8% (inactive); in test [3] (setting [8]), 3% (inactive); in test [3] (at 50.0 µM) it was -7.1% (inactive); in test [4] (setting [7]) it was 38% (inactive); in test [4] (setting [8]) it was 18% (inactive); in test [4] (at 50.0 µM) it was 27.1% (inactive). For the same compound, the growth inhibition is 26% (inactive) in test [5] (setting [7]); 13% (inactive) in test [5] (setting [8]); 16.4% (inactive) in test [5] (at 50.0 µM); 9% (inactive) in test [6] (setting [7]); 28% (inactive) in test [6] (setting [8]); -0.3% (inactive) in test [6] (at 50.0 µM).

For `Cc1ccc(S(=O)(=O)OC2CCC3C4CC=C5CC(SC(=N)N)CCC5(C)C4CCC23C)cc1` (stereo unspecified), the growth inhibition in test [1] (setting [7]) was 67% (inactive); in test [1] (setting [8]), 82% (active); in test [1] (at 50.0 µM), 47.9% (inactive); in test [2] (setting [7]) it was 37% (inactive); in test [2] (setting [8]), 28% (inactive); in test [2] (at 50.0 µM), 29.6% (inactive). The growth inhibition in test [3] (setting [7]) was 96% (active); in test [3] (setting [8]), 95% (active); in test [3] (at 50.0 µM) it was 94.1% (active); in test [4] (setting [7]), 4% (inactive); in test [4] (setting [8]), 6% (inactive); in test [4] (at 50.0 µM) it was 3% (inactive). Moreover, the growth inhibition in test [5] (setting [7]) was 51% (inactive); in test [5] (setting [8]), 36% (inactive); in test [5] (at 50.0 µM) it was 26.1% (inactive); in test [6] (setting [7]) it was 51% (inactive); in test [6] (setting [8]), 44% (inactive); in test [6] (at 50.0 µM), 66.3% (inactive).

With `CCOP(=O)(Cc1cccc2ccccc12)OCC`, the growth inhibition is 5% (inactive) in test [1] (setting [7]); 13% (inactive) in test [1] (setting [8]); 4.65% (inactive) in test [1] (at 50.0 µM); 5% (inactive) in test [2] (setting [7]); -6% (inactive) in test [2] (setting [8]); -7.95% (inactive) in test [2] (at 50.0 µM). The growth inhibition was 4% (inactive) in test [3] (setting [7]); 17% (inactive) in test [3] (setting [8]); 13.4% (inactive) in test [3] (at 50.0 µM); 2% (inactive) in test [4] (setting [7]); 14% (inactive) in test [4] (setting [8]); 2.1% (inactive) in test [4] (at 50.0 µM). Further, the growth inhibition was 14% (inactive) in test [5] (setting [7]); 2% (inactive) in test [5] (setting [8]); 19.9% (inactive) in test [5] (at 50.0 µM); 17% (inactive) in test [6] (setting [7]); 29% (inactive) in test [6] (setting [8]); -3.35% (inactive) in test [6] (at 50.0 µM).

Turning to `N=C(N)SCc1ccc(Cl)c2ccccc12` (tested in a mixture with another compound), the growth inhibition in test [1] (setting [7]) is 12% (inactive) and 8% (inactive); in test [1] (setting [8]), 94% (active) and 60% (inactive); in test [1] (at 50.0 µM), 98.8% (active) and 90% (active); in test [2] (setting [7]), 1% (inactive) and -15% (inactive); in test [2] (setting [8]) it was 58% (inactive) and 35% (inactive); in test [2] (at 50.0 µM) it was 98.6% (active) and 89.5% (active). The growth inhibition was -6% (inactive) and -9% (inactive) in test [3] (setting [7]); 93% (active) and 51% (inactive) in test [3] (setting [8]); 98.5% (active) and 92.5% (active) in test [3] (at 50.0 µM); -40% (inactive) and -1% (inactive) in test [4] (setting [7]); 94% (active) and 38% (inactive) in test [4] (setting [8]); 94.8% (active) and 57% (inactive) in test [4] (at 50.0 µM). Also, the growth inhibition is -21% (inactive) and -5% (inactive) in test [5] (setting [7]); 72% (active) and 66% (inactive) in test [5] (setting [8]); 98.2% (active) and 92.8% (active) in test [5] (at 50.0 µM); 2% (inactive) and -3% (inactive) in test [6] (setting [7]); 91% (active) and 88% (active) in test [6] (setting [8]); 98.7% (active) and 96% (active) in test [6] (at 50.0 µM).

On to `CS(=O)(=O)[O-].CS(=O)(=O)[O-].NC1CCCCC1N.[Pt+4]` (stereo unspecified), for which the growth inhibition is 99% (active) in test [1] (setting [7]); 99% (active) in test [1] (setting [8]); 90.7% (active) in test [1] (at 50.0 µM); 100% (active) in test [2] (setting [7]); 99% (active) in test [2] (setting [8]); 91.2% (active) in test [2] (at 50.0 µM). Besides, the growth inhibition was 100% (active) in test [3] (setting [7]); 99% (active) in test [3] (setting [8]); 92% (active) in test [3] (at 50.0 µM); 100% (active) in test [4] (setting [7]); 99% (active) in test [4] (setting [8]); 90.9% (active) in test [4] (at 50.0 µM). Further, the growth inhibition was 99% (active) in test [5] (setting [7]); 99% (active) in test [5] (setting [8]); 91.2% (active) in test [5] (at 50.0 µM); 99% (active) in test [6] (setting [7]); 98% (active) in test [6] (setting [8]); 88.3% (active) in test [6] (at 50.0 µM).

For `CCN(CCCl)c1cc(CN(C)C)cc(NC(=O)c2ccc(C(=O)Nc3cccc(N(CCCl)NN)c3)cc2)c1`, the growth inhibition is -6% (inactive) in test [1] (setting [7]); 91% (active) in test [1] (setting [8]); 89.4% (active) in test [1] (at 50.0 µM); -5% (inactive) in test [2] (setting [7]); 98% (active) in test [2] (setting [8]); 98.2% (active) in test [2] (at 50.0 µM). In addition, the growth inhibition in test [3] (setting [7]) is 10% (inactive); in test [3] (setting [8]), 98% (active); in test [3] (at 50.0 µM) it was -2.7% (inactive); in test [4] (setting [7]), 1% (inactive); in test [4] (setting [8]), 95% (active); in test [4] (at 50.0 µM), 56.2% (inactive). For the same compound, the growth inhibition in test [5] (setting [7]) was -16% (inactive); in test [5] (setting [8]), 92% (active); in test [5] (at 50.0 µM), 97.8% (active); in test [6] (setting [7]), 25% (inactive); in test [6] (setting [8]) it was 97% (active); in test [6] (at 50.0 µM) it was 98.5% (active).

For the compound `CCOP(=O)(OCC)Oc1ccc([N+](=O)[O-])cc1`, the growth inhibition in test [1] (setting [7]) was 8% (inactive); in test [1] (setting [8]) it was -5% (inactive); in test [1] (at 50.0 µM), 0.55% (inactive); in test [2] (setting [7]) it was -10% (inactive); in test [2] (setting [8]), -13% (inactive); in test [2] (at 50.0 µM), 2.65% (inactive). The growth inhibition in test [3] (setting [7]) is 12% (inactive); in test [3] (setting [8]) it was 16% (inactive); in test [3] (at 50.0 µM) it was -7% (inactive); in test [4] (setting [7]), 6% (inactive); in test [4] (setting [8]), 7% (inactive); in test [4] (at 50.0 µM), 38.7% (inactive). The growth inhibition in test [5] (setting [7]) was -4% (inactive); in test [5] (setting [8]), 14% (inactive); in test [5] (at 50.0 µM), 9.8% (inactive); in test [6] (setting [7]) it was 13% (inactive); in test [6] (setting [8]), 4% (inactive); in test [6] (at 50.0 µM) it was 3.55% (inactive).
